Results: PubChem BioAssay (NCATS)
Results filed as inconclusive are left out. Where a call stands in place of a potency, no number is given. Calls of active or inactive are those of the source. The call rests on the fitted dose curve; in most records, active means well fitted curve in the direction sought with a large enough effect; inconclusive means small, poorly fitted or top-dose-only effect, or another doubt; inactive means no such curve, though single readings can be large; an effect the other way counts as inactive or inconclusive.

Key:
[1] = target: Aldehyde dehydrogenase, mitochondrial (Homo sapiens) (UniProt P05091); assay: qHTS for Inhibitors of the Aldehyde Dehydrogenase Family (ALDH2) Primary screen (AID 2061308); further: nearly all actives have a fitted effect of over 55% in size
[2] = target: Retinaldehyde dehydrogenase 3 (Homo sapiens) (UniProt P47895); assay: qHTS for Inhibitors of the Aldehyde Dehydrogenase Family (ALDH1A3) Primary screen (AID 2061315)

CSc1cnc(-c2ccccc2C(C)C)nc1NCc1ccc(-c2cccnc2)cc1
Potency [1]: inactive
Potency [2]: inactive

CCOC(=O)C1CCN(C(=O)C2(NC(=O)Nc3ccc(F)cc3F)CCCCC2)CC1
Potency [1]: inactive
Potency [2]: inactive

CCOC(=O)c1ccoc1-c1ccc2ncnc(NCc3csc(C)n3)c2c1
Potency [1]: inactive
Potency [2]: inactive

Cc1cnc(NC(=O)c2cc(S(=O)(=O)N(C)C)ccc2N2CCCC2)s1
Potency [1]: inactive
Potency [2]: inactive

Cn1c2ccsc2c2ncn(Cc3ccc(F)cc3)c(=O)c21
Potency [1]: inactive
Potency [2]: inactive

COc1cccc(CC(=O)Nc2nc(-c3ccc4c(c3)CCN4C(=O)c3ccccc3C)c(C)s2)c1
Potency [1]: inactive
Potency [2]: inactive

CCN(CC)CCCn1c(-c2ccccc2)nc2c(NCc3ccccc3)nc(C)nc21
Potency [1]: inactive
Potency [2]: inactive

N#Cc1cccc(Nc2ncc(-c3cccc4ccccc34)o2)c1
Potency [1]: inactive
Potency [2]: inactive

O=S(=O)(Nc1nccs1)c1ccc(NCc2ccc(Br)cc2O)cc1
Potency [1]: inactive
Potency [2]: inactive

O=C1CCCC2=C1C(c1cccnc1)N=C(Nc1nc3ccccc3o1)N2 (stereo not given)
Potency [1]: inactive
Potency [2]: inactive

CC1(C)CC(=O)C2=C(C1)NC(=S)NC2c1cccc(O)c1 (stereo not given)
Potency [1]: inactive
Potency [2]: inactive

Cc1cnc(-c2ccccc2C(F)F)nc1NCC1CN(c2cnccn2)C1
Potency [1]: inactive
Potency [2]: inactive

COc1cc(NC(=O)C(OC(=O)CNC(=O)c2ccccc2)c2ccccc2)c(OC)cc1Cl (stereo not given)
Potency [1]: inactive
Potency [2]: inactive

C=C1C(=O)O[C@@H]2/C=C(\CO)CC/C=C(/C=O)C[C@@H](O)[C@@H]12
Potency [1]: inactive
Potency [2]: inactive

COc1cccc(CNc2ccc(S(=O)(=O)Nc3ncccn3)cc2)c1O
Potency [1]: inactive
Potency [2]: inactive

CCCCN(C)C(=O)Cn1nc(-c2ccc(C(F)(F)F)cc2)ccc1=O
Potency [1]: inactive
Potency [2]: inactive

COc1cccc(NC(=S)N2CCN(c3cccc(Cl)c3Cl)CC2)n1
Potency [1]: inactive
Potency [2]: inactive

CCCn1c(-c2ccc(F)cc2)nc2c(NCC(C)(C)CN(C)C)nc(C)nc21
Potency [1]: inactive
Potency [2]: inactive

Cc1cc2c(s1)c1cnn(Cc3cccc(F)c3F)c(=O)c1n2C
Potency [1]: inactive
Potency [2]: inactive

CCCn1c(-c2ccc(F)cc2)nc2c(NCCCCN(C)C)nc(C)nc21
Potency [1]: inactive
Potency [2]: inactive

CC(C)Nc1nc(C#N)nc(Nc2ccccc2)n1
Potency [1]: inactive
Potency [2]: inactive

Cc1cc2c(s1)c1cnn(Cc3c(F)cccc3C(F)(F)F)c(=O)c1n2C
Potency [1]: inactive
Potency [2]: inactive

CN(CCc1cccs1)c1ncnc2ccc(-c3ccc4c(c3)OCO4)cc12
Potency [1]: inactive
Potency [2]: inactive

O=[S+]([O-])(Nc1ccccc1)c1ccc(NCc2cccc(C(F)(F)F)c2Cl)cc1
Potency [1]: inactive
Potency [2]: inactive

O=[S+]([O-])(c1c(F)cccc1F)N1CCN([S+](=O)([O-])c2csc3ccccc23)CC1
Potency [1]: inactive
Potency [2]: inactive

CC(=O)c1ccc(N2CCN(S(=O)(=O)c3ccc4c(c3)CCC(=O)N4)CC2)cc1
Potency [1]: inactive
Potency [2]: inactive

CC(=O)Nc1sc2c(c1-c1ccc3c(c1)OCCCO3)CCNC2
Potency [1]: inactive
Potency [2]: inactive

Cc1nc(CN=C2NC3=C(C(=O)CCC3)C(c3[nH]ncc3Cl)N2)cs1 (stereo not given)
Potency [1]: inactive
Potency [2]: inactive

N[C@@H](Cc1ccc(O[S+](=O)([O-])c2cccc3cccnc23)cc1)C(=O)N1CCN(c2ccccc2)CC1
Potency [1]: inactive
Potency [2]: inactive

Cc1cnc(-c2ccccc2C(C)C)nc1NCc1cccnc1
Potency [1]: inactive
Potency [2]: inactive
